Measured values: PubChem BioAssay (NCATS)
A number with no mark means an inactive call. Records with an inconclusive call do not appear. Active and inactive are the calls of the source. Unless noted, calls follow the shape of the dose curve; as a rule, active = well fitted cell-killing curve with a large enough effect; inconclusive = small, poorly fitted or top-dose-only effect; inactive = flat fitted curve, though single readings scatter.

Assays:
[1] = Cell Viability - BJ (AID 421; calls by dose curve;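 also: potency is read from the fitted curve at half-maximal effect; cells exposed to compound for 40 hours at 37 °C before readout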); conditions: BJ fibroblast viability, qHTS
Outline: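 Quantitative HTS: ATP depletion in BJ cells after 40 hr compound exposure in complete culture medium, detected with CellTiter-Glo; AC50 from standard Hill fits.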

[2] = Cell Viability - Jurkat (AID 426;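 active = dose-dependent loss of cell ATP signal giving a full or clear fitted curve, ranked by lower potency value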;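 also: potency is read from the fitted curve at half-maximal effect; cells exposed to compound for 40 hours at 37 °C before ATP read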); conditions: qHTS
Outline: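 Cells of the human T-cell leukemia line Jurkat (E6-1) are seeded at 5000 per well, treated with compound across a concentration range for 40 hours at 37 °C, then lysed with CellTiter-Glo; luminescence reports ATP.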

[3] = Cell Viability - Hek293 (AID 427;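 active = compounds whose dose-response curve shows a full or clear partial loss of cell viability, called from curve shape rather than a numeric limit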;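 also: potency is read from the fitted curve at half-maximal effect; cells exposed to compound for 40 hours at 37 °C before reading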); conditions: qHTS
Outline: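 AC50 values derive from Hill-modelled concentration-response of ATP-based luminescence, normalized between DMSO-only and 100 uM tamoxifen controls. Cells were exposed in complete culture medium for 40 hr at 37 °C before detection.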

[4] = Cell Viability - HepG2 (AID 433; calls by dose curve;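 also: potency is read from the fitted curve at half-maximal effect; potency for ATP loss meaning cytotoxicity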); conditions: qHTS
Outline: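 ATP luminescence (CellTiter-Glo) after 40 h compound exposure, 37 °C, HepG2, 1500 cells/well, complete medium. Normalized: DMSO = basal, 100 uM tamoxifen = 100% inhibition. AC50 via standard Hill equation.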

[5] = Cell Viability - MRC5 (AID 434; calls by dose curve;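 also: potency is read from the fitted curve at half-maximal effect; potency reflects cytotoxicity seen as loss of intracellular ATP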); conditions: MRC5 lung fibroblast viability, qHTS
Outline: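 Decrease in intracellular ATP, quantified by luciferase light output, reflects compound toxicity toward MRC5 cells exposed for 40 hr in complete culture medium. Concentration-response curves, scaled between DMSO and 100 uM tamoxifen, gave AC50 values.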

[6] = Cell Viability - SK-N-SH (AID 435; calls by dose curve; also: potency is read from the fitted curve at half-maximal effect); conditions: SK-N-SH neuroblastoma cell viability qHTS
Outline: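 CellTiter-Glo ATP luminescence, 20 min RT read; cells pre-plated 5 hr, compound 40 hr at 37 °C, 1500 cells/well, complete medium. Normalized DMSO = 0, 100 uM tamoxifen = 100% inhibition; Hill-fit AC50.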

[7] = target: Mitogen-activated protein kinase 10 (Mus musculus) (UniProt Q61831); assay: JNK3 AlphaScreen Assay (AID 530; active = well fitted curve in either direction with a large enough effect, not every such curve was filed as active;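 also: kinase came from lysate of stimulated human HepG2 cells; signal reports phosphorylation of biotinylated GST-cJun 1-79 at Ser73 with 10 µM ATP; % is scaled to controls: 0 for no effect and ±100 for the full control effect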)
Outline: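 Phosphorylation of biotinylated GST-cJun(1-79) at Ser73 is measured by AlphaScreen proximity luminescence. Enzyme is JNK3 in HepG2 lysates activated with interleukin-1beta and tumor necrosis factor alpha; ATP is 10 uM final.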

[8] = Cell Viability - N2a (AID 540); conditions: N2a mouse neuroblastoma cell viability; activity change, negative = cytotoxicity: at 92.2 µM (top of the series); also: nearly all actives have a fitted effect of over 45% in size; also: potency is read from the fitted curve at half-maximal effect;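 as to activity change, negative = cytotoxicity: plate controls were DMSO alone for no effect and tamoxifen control for full effect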
Outline: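 Cytotoxicity was scored as loss of cellular ATP in N2a cells, a mouse neuroblastoma line. Compounds are applied in a qHTS concentration series for 40 hr at 37 °C.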

[9] = Cell Viability - NIH 3T3 (AID 541); conditions: NIH 3T3 cell viability, qHTS; activity change, negative = cytotoxicity: at 92.2 µM (top of the series); also: nearly all actives have a fitted effect of over 25% in size; also: potency is read from the fitted curve at half-maximal effect;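 as to activity change, negative = cytotoxicity: plate controls were DMSO alone for no effect and tamoxifen positive control for full effect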
Outline: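 Cells seeded at 1000/well, rested 5 hr at 37 °C, then dosed and incubated 40 hr at 37 °C. CellTiter-Glo added, 20 min room temperature, luminescence read. AC50 by Hill fit.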

[10] = Cell Viability - H-4-II-E (AID 543); also: nearly all actives have a fitted effect of over 35% in size; also: potency is read from the fitted curve at half-maximal effect
Outline: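 Cells seeded at 1500 per well and rested 5 hr; compounds added; 40 hr incubation at 37 °C; CellTiter-Glo added, 20 min at room temperature; luminescence read. Hill-equation fits gave AC50.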

[11] = Cell Viability - SH-SY5Y (AID 544); also: nearly all actives have a fitted effect of over 55% in size; also: potency is read from the fitted curve at half-maximal effect
Outline: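 Cells were plated at 1500 per well and allowed 5 hr at 37 °C. Compounds were added across a concentration range and incubated 40 hr at 37 °C. CellTiter-Glo was added for 20 min at room temperature before luminescence reading.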

[12] = Cell Viability - Renal Proximal Tubule (AID 545); conditions: renal proximal tubule cells viability; activity change, negative = cytotoxicity: at 91.7 µM (top of the series);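 also: 0% = DMSO only and -100% = 100 µM tamoxifen; nearly all actives have a fitted effect of over 40% in size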
Outline: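 Rat kidney proximal tubule cells, freshly isolated; 1000 cells/well, 5 hr settle, compound 40 hr 37 °C. CellTiter-Glo 20 min RT, luminescence read. AC50 by standard Hill fit.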

[13] = Cell Viability - Mesenchymal (AID 546);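 also: cells exposed to compound for 40 hours before reading; 0% = DMSO only and -100% = 100 µM tamoxifen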
Outline: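 In this qHTS cytotoxicity format, glomerulus-derived human mesenchymal kidney cells received compound for 40 hr, then luciferase-based ATP quantitation. Concentration-response data were fitted with the Hill equation.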

[14] = target: Glucocorticoid receptor (Homo sapiens) (UniProt P04150); assay: GR-GFP Redistribution (AID 450;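 active = compounds whose dose series gives a full or clear partial fitted curve of increased nuclear translocation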; also: potency is read from the fitted curve at half-maximal effect); conditions: U2OS GR-GFP nuclear translocation, laser cytometry, 2 h
Glucocorticoid receptor (Homo sapiens), sequence (P04150 whole entry, looked up, the tested form may be a part): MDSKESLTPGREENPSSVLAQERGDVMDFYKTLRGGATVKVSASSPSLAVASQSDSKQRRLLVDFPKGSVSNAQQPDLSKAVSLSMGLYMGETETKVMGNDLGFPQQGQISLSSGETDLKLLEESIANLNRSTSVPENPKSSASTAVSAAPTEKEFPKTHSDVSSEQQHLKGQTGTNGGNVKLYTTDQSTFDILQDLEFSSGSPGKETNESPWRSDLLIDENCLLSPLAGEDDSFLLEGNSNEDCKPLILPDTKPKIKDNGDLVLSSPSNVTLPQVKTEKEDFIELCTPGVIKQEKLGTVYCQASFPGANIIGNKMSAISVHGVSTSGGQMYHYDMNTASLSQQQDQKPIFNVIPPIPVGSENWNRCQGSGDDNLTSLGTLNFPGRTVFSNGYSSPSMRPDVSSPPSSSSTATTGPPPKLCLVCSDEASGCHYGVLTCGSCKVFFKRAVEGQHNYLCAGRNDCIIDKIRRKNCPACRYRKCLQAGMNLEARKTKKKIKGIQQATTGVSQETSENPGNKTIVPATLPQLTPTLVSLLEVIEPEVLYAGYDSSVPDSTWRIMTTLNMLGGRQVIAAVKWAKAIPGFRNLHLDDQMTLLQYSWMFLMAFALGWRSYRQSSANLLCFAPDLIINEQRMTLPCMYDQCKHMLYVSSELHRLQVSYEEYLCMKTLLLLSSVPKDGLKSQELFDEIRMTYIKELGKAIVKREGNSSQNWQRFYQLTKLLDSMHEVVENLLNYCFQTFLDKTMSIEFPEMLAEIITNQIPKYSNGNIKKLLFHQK

[15] = target: Glucocorticoid receptor (Homo sapiens) (UniProt P04150); assay: GR-EFC Redistribution (AID 451; calls by dose curve; also: potency is read from the fitted curve at half-maximal effect); conditions: CHO-K1 GR-EFC translocation, beta-gal luminescence, 2 h
Outline: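 CHO-K1 cells stably expressing nuclear-localized β-gal enzyme acceptor and GR fused C-terminally to the enzyme donor fragment; ligand-driven nuclear translocation restores β-gal by complementation. Compounds titrated up to 46 uM final, 2 h at 37 °C; luminescence read.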

[16] = NFAT Signaling Pathway (AID 444; active = well fitted curve in either direction with a large enough effect, not every such curve was filed as active;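 also: carbachol stimulus at about its EC50 of 1 µM final; % is scaled to controls: 0 for no effect and ±100 for the full control effect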); conditions: Jurkat NFAT-bla M1, carbachol, beta-lactamase ratio, 5 h; at 38 µM (top of the series) unless noted
Outline: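 Jurkat cells carrying an NFAT-driven β-lactamase reporter and co-transfected muscarinic M1 receptor were treated with compound plus carbachol (1 uM final, an EC50 level) for 5 h at 37 °C. CCF4 loading followed for 1 h at RT; 460/530 nm ratio gave %activity.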

Structure (SMILES) | Potency [1] [µM] | Potency [2] | Potency [3] [µM] | Potency [4] [µM] | Potency [5] [µM] | Potency [6] | outcome [7] | Potency [8] | Potency [9] | Potency [10] | Potency [11] | Potency [12] | Potency [13] | Potency [14] [µM] | Potency [15] [µM] | activity change, negative = cytotoxicity [8] | activity change, negative = cytotoxicity [9] | activity change, negative = inhibition [16] [%]
Clc1ccccc1Cl | > 92 | > 92 µM | > 92 | > 92 | > 92 | > 92 µM | inactive | inactive | inactive | inactive | inactive | inactive | inactive | – | – | – | – | –
ClC=C(Cl)Cl | > 92 | > 92 µM | > 92 | > 92 | > 92 | > 92 µM | inactive | inactive | inactive | inactive | inactive | inactive | inactive | – | – | – | – | –
C[C@]12CCC(=O)C[C@@H]1CC[C@@H]1[C@@H]2CC[C@]2(C)[C@@H](O)CC[C@@H]12 | > 92 | > 92 µM | – | > 92 | > 92 | > 92 µM | inactive | inactive | inactive | – | inactive | inactive | inactive | – | – | – | – | –
CCCCCl | > 92 | > 92 µM | > 92 | > 92 | > 92 | > 92 µM | inactive | inactive | inactive | inactive | inactive | inactive | inactive | – | – | – | – | –
O=C(O)C(Cl)(Cl)Cl | > 92 | > 92 µM | > 92 | > 92 | > 92 | > 92 µM | inactive | inactive | inactive | inactive | inactive | inactive | inactive | – | – | – | – | –
N[C@@H](Cn1oc(=O)[nH]c1=O)C(=O)O | – | – | – | – | – | – | inactive | – | – | – | – | – | – | > 46 | > 46 | – | – | –
O=c1ccc2[nH]cc(C3=CCNCC3)c2[nH]1 | – | – | – | – | – | – | inactive | – | – | – | – | – | – | > 46 | > 46 | – | – | –
CC(C)Nc1ccc(Nc2ccccc2)cc1 | – | 22.8 µM (active) | – | – | – | 40.5 µM (active) | – | – | – | 25.1 µM (active) | 10 µM (active) | – | – | – | – | -116% (active) | -150% (active) | –
Oc1cc(Cl)c(Cl)cc1Cl | > 92 | – | > 92 | > 92 | > 92 | – | inactive | 25.1 µM (active) | inactive | inactive | inactive | inactive | inactive | – | – | – | – | –
CCN(CCCl)Cc1ccccc1Br | – | – | – | – | – | – | inactive | – | – | – | – | – | – | > 46 | > 46 | – | – | -24.5
ClC(Cl)(Cl)Cl | > 92 | > 92 µM | > 92 | > 92 | > 92 | > 92 µM | inactive | inactive | inactive | inactive | inactive | inactive | inactive | – | – | – | – | –
COC1=CC(=O)O[C@@H](/C=C/c2ccccc2)C1 | > 92 | > 92 µM | > 92 | > 92 | > 92 | > 92 µM | inactive | inactive | inactive | – | inactive | inactive | inactive | – | – | – | – | –
S=C=S | > 92 | > 92 µM | > 92 | > 92 | > 92 | > 92 µM | inactive | inactive | inactive | inactive | inactive | inactive | inactive | – | – | – | – | –
O=C/C=C/c1ccccc1 | > 92 | – | – | > 92 | > 92 | > 92 µM | inactive | inactive | 12.6 µM (active) | inactive | inactive | inactive | inactive | – | – | – | – | –
